The record followed here is PubChem BioAssay (NCATS).

Inconclusive results are not listed. A number with no mark means an inactive call. Activity calls are given as the source filed them. The call rests on the fitted dose curve; in most records, active means well fitted curve in the direction sought with a large enough effect; inconclusive means small, poorly fitted or top-dose-only effect, or another doubt; inactive means no such curve, though single readings can be large; an effect the other way counts as inactive or inconclusive.

Broadly, the viability is a read-out of living cells in per cent, often relative to untreated cells.

The nature of assay [1]: BET inhibitor-based combinations targeting novel dependencies in MECOM-rearranged (r) AML: SET-2 cell line (AID 2202231). Further: nearly all actives have a fitted effect of over 35% in size.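 On viability: plate controls were DMSO treated cells for no effect and wells without cells for full effect.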 The following applies: SET-2 AML cells viability, CellTiter-Glo luminescence, 48 h; viability: hits give low values, concentration not given here. In a few lines:
(§1)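 Cells were plated at 500 per well and exposed to an 11-point dose series of each drug for 48 hr. Viability was measured by CellTiter-Glo luminescence, normalized to DMSO and empty-well controls, and summarized as AUC and per-cell-line Z-AUC.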

Assay [2] in a line: BET inhibitor-based combinations targeting novel dependencies in MECOM-rearranged (r) AML: OCI-AML3 cell line (AID 2202232). Further: nearly all actives have a fitted effect of over 35% in size.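 On viability (% of control): series mostly up to about 46 µM; plate controls were DMSO vehicle wells for no effect and wells without cells for full effect.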 The conditions noted are these: Potency: OCI-AML3 viability. Put shortly: as §1
Assay [3] is described as follows: BET inhibitor-based combinations targeting novel dependencies in MECOM-rearranged (r) AML: MV-4-11 cell line (AID 2202233). Further: nearly all actives have a fitted effect of over 45% in size.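 On viability, % of control: plate controls were DMSO for no effect and blank wells for full effect.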 In a few lines: (§2)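 Activity is given as area under the curve and as Z-AUC, mean-centred within each cell line. It comes from 11-point dose curves normalized to DMSO and empty wells. CellTiter-Glo luminescence was read after 48 hr drug exposure of 500 cells/well.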

Assay [4] in a line: BET inhibitor-based combinations targeting novel dependencies in MECOM-rearranged (r) AML: HNT-34 cell line (AID 2202234). Further: nearly all actives have a fitted effect of over 35% in size.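 On viability (% of control): plate controls were vehicle wells for no effect and cell-free wells for full effect.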 In a few lines:
as §2

Assay [5] is described as follows: BET inhibitor-based combinations targeting novel dependencies in MECOM-rearranged (r) AML: UCSD-AML1 cell line (AID 2202235). Further: nearly all actives have a fitted effect of over 40% in size.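 On viability (% of control): series mostly up to about 46 µM; plate controls were DMSO vehicle wells for no effect and blank wells for full effect.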 Put shortly: as §2
Assay [6] in a line: BET inhibitor-based combinations targeting novel dependencies in MECOM-rearranged (r) AML: AML-194 cell line (AID 2202237; further: nearly all actives have a fitted effect of over 40% in size;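 on viability (% of control): plate controls were vehicle wells for no effect and wells without cells for full effect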). Put shortly:
as §1

A short description of assay [7]: BET inhibitor-based combinations targeting novel dependencies in MECOM-rearranged (r) AML: AML-191 cell line (AID 2202236; further: nearly all actives have a fitted effect of over 35% in size;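 on viability (% of control): plate controls were vehicle wells for no effect and wells without cells for full effect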). Put shortly:
as §1
Potency means the concentration at half of the fitted maximal effect.

`C[C@H]1O[C@H](O[C@H]2[C@H](O)[C@@H](O)[C@@H](O[C@H]3[C@H](O)[C@@H](O)C(O)O[C@@H]3CO)O[C@@H]2CO)[C@H](O)[C@@H](O)[C@@H]1N[C@H]1C=C(CO)[C@@H](O)[C@H](O)[C@H]1O` (stereo not given in full): the viability in assay [1] is 101%. Besides, the Potency result in assay [2], in assay [3], in assay [4], in assay [5] and in assay [6] was “inactive” throughout.
For the compound `CC(C)(CO)n1cc(C(=O)c2cncc(NC(=O)Cc3ccc(Cl)cn3)c2)c2cnc(N)nc21`, the viability in assay [1] is 125%. Besides, the Potency entry in assay [2], in assay [4] and in assay [5] was “inactive” throughout. For the same compound, the Potency in assay [3] was 7.42 µM (active); in assay [6] it was 0.0833 µM (active).
On to `Cc1ccc(NC(=O)c2ccc3c(c2)OCCO3)cc1NC(=O)c1ccc2nc(OCCN3CCCC3)ccc2c1`, for which the Potency was 0.144 µM (active) in assay [1]; 0.257 µM (active) in assay [2]; 0.091 µM (active) in assay [3]; 0.0456 µM (active) in assay [4]; 0.129 µM (active) in assay [5]; 0.204 µM (active) in assay [6].
With `CC(C)(O)c1coc(S(=O)(=O)NC(=O)Nc2c3c(cc4c2CCC4)CCC3)c1`, the viability in assay [1] was 126%. Further, the Potency entry in assay [2], in assay [3], in assay [4], in assay [7] and in assay [6] was “inactive” each time.
As for `CCNCCc1ccc(CN(CC)c2cc(OC)ccc2[C@@H]2CCc3cc(O)ccc3C2)cc1`, the Potency is 9.34 µM (active) in assay [1]; 6.61 µM (active) in assay [2]; 5.9 µM (active) in assay [3]; 8.33 µM (active) in assay [4]; 7.42 µM (active) in assay [7].
Turning to `Nc1cc(C(F)(F)F)c(-c2nc(N3CCOCC3)nc(N3CCOCC3)n2)cn1`, the Potency in assay [1] was 9.34 µM (active); in assay [2] it was 3.72 µM (active); in assay [3], 3.72 µM (active); in assay [4], 2.63 µM (active); in assay [5], 0.934 µM (active); in assay [6], 2.35 µM (active).
Consider `CCCCCN(C)CCC(O)(P(=O)(O)O)P(=O)(O)O`, for which the viability in assay [1] is 124%. Further, the viability (% of control) was 118% [at 5.12 µM] in assay [2], 109% [at 5.12 µM] in assay [4], 109% [at 5.12 µM] in assay [5] and 115% [at 5.12 µM] in assay [6]. Also, in assay [3], the viability, % of control was 131% [at 5.12 µM].
Regarding `CC[C@H]1OC(=O)[C@H](C)[C@@H](O[C@H]2C[C@@](C)(OC)[C@@H](O)[C@H](C)O2)[C@H](C)[C@@H](O[C@@H]2O[C@H](C)C[C@H](N(C)C)[C@H]2O)[C@](C)(O)C[C@@H](C)C(=O)[C@H](C)[C@@H](O)[C@]1(C)O`, the viability in assay [1] is 113%. The Potency entry in assay [2], in assay [3], in assay [4], in assay [5] and in assay [6] was “inactive” in each case.
Take `COc1cc(NS(C)(=O)=O)ccc1Nc1c2ccccc2nc2ccccc12`: the Potency in assay [1] is 2.09 µM (active); in assay [2], 0.372 µM (active); in assay [3] it was 0.0661 µM (active); in assay [4], 0.372 µM (active); in assay [7] it was 0.742 µM (active); in assay [6], 0.742 µM (active).
With `C[C@H](NC(=O)/C(C#N)=C/c1cccc(Br)n1)c1ccccc1`, the Potency in assay [1] was 7.42 µM (active); in assay [2], 4.68 µM (active); in assay [3], 4.17 µM (active); in assay [4], 4.17 µM (active); in assay [5], 3.72 µM (active); in assay [7] it was 4.68 µM (active). The Potency in assay [6] is 9.34 µM (active).
For `C=C1C(=O)O[C@@H]2[C@H]3C(C)=CC[C@@]34O[C@@]4(C)CC[C@@H]12`, the Potency in assay [1] was 9.34 µM (active); in assay [2] it was 8.33 µM (active); in assay [3] it was 7.42 µM (active); in assay [4], 10.5 µM (active); in assay [5] it was 13.2 µM (active); in assay [6] it was 13.2 µM (active).
Turning to `Cc1ccc(-n2[nH]c(C)c(N=Nc3cccc(-c4cccc(C(=O)O)c4)c3O)c2=O)cc1C`, the viability in assay [1] was 109%. Moreover, the Potency result in assay [2], in assay [3], in assay [4], in assay [5] and in assay [6] was “inactive” in each case.
Consider `Cc1cc(O[C@@H](CCC(F)(F)F)c2ccc(C(=O)NCCC(=O)O)cc2)cc(C)c1-c1ccc(C(C)(C)C)cc1`, for which the Potency in assay [1] was 20.9 µM (active); in assay [2] it was 20.9 µM (active); in assay [3], 18.6 µM (active); in assay [4] it was 20.9 µM (active); in assay [7], 16.6 µM (active); in assay [6], 26.3 µM (active).
As to `COc1nnc2ccc(N3CCC(c4ccc(OCCN5CCN(C)C(=O)[C@H]5C)cc4)CC3)nn12`, the Potency in assay [1] is 0.148 µM (active); in assay [2] it was 0.0417 µM (active); in assay [3], 0.059 µM (active); in assay [4], 0.105 µM (active); in assay [7], 0.0833 µM (active).
In the case of `O=C(NOCCO)c1ccc2cncn2c1Nc1ccc(I)cc1F`, the Potency in assay [1] is 18.6 µM (active); in assay [2], 0.0934 µM (active); in assay [3] it was 0.742 µM (active); in assay [4], 0.525 µM (active); in assay [5] it was 1.32 µM (active); in assay [6] it was 1.66 µM (active).
In the case of `CC1(C)S[C@H]2[C@H](NC(=O)[C@@H](N)c3ccc(O)cc3)C(=O)N2[C@H]1C(=O)O`, the viability in assay [1] was 99.7%. Further, the Potency result in assay [2], in assay [3], in assay [4], in assay [5] and in assay [6] was “inactive” each time.
